Test results from ChEMBL document CHEMBL1157539, “Thousands of chemical starting points for antimalarial lead identification” (Nature, 2010).

Experiments:
Format in all cases: functional
Plasmodium falciparum [1] = assay: GSK_TCMDC: Inhibition of Plasmodium falciparum 3D7 in whole red blood cells, using parasite LDH activity as an index of growth. Test compounds present at 2uM
Plasmodium falciparum [2] = assay: GSK_TCMDC: Inhibition of Plasmodium falciparum Dd2 in whole red blood cells, using parasite LDH activity as an index of growth. Test compounds present at 2uM
HepG2 = assay: GSK_TCMDC: Percent inhibition of human HepG2 cell line. Test compounds present at 10uM.

Structure (SMILES) | Inhibition (Plasmodium falciparum [1]) [%] | Inhibition (Plasmodium falciparum [2]) [%] | Inhibition (HepG2) [%]
CCN1CCC(N(Cc2ccc(-c3ccc(C(F)(F)F)cc3)o2)C(=O)Cn2c(CCc3cccc(F)c3F)nc(=O)c3ccccc32)CC1.O=C(O)C(O)C(O)C(=O)O | 91 | 88 | 45
O=c1cc(NCCCNC2CCOc3c(Cl)cccc32)[nH]c2ccccc12 (stereo unspecified) | 96 | 27 | 0
COc1cc(NC(=O)/C=C/c2ccccc2OC(F)(F)F)cc(OCCN2CCN(CCN3CCOCC3)CC2)c1.O=C(O)C(=O)O | 98 | 25 | 20
CCc1ccc2nc(-c3ccc(F)cc3)nc(SCC(=O)Nc3sc(C)c(C)c3C#N)c2c1 | 98 | 5 | 0
Cl.O=C(Nc1cccc2ccccc12)N1CCc2cc3nccc(N4CCN5CCC[C@H]5C4)c3cc21 | 99 | 86 | 11
COc1ccc2nccc([C@@H](O)CN3CCC(NCc4cc5ccc(C#N)cc5[nH]4)CC3)c2c1.O=C(O)C(=O)O | 100 | 39 | 31
O=C(Nc1cccc(C(F)(F)F)c1)NC1CCN(c2ccnc3ccccc23)C1.O=C(O)C(F)(F)F (stereo unspecified) | 100 | 69 | 23
CCCO[C@H](C(=O)OC)[C@@H](CC1Cc2ccccc2C1)C(=O)NCCC1=CCCCC1 | 93 | 57 | 6
CCN(CCCN1CCCCC1)c1nccc(Nc2ccc(Cl)cc2)n1 | 89 | 63 | 19
O=C(O)C(F)(F)F.c1cc(CN2CCCCC2)cc(-c2ccc(-c3nc4ccccc4[nH]3)cc2)c1 | 100 | 88 | 9
Br.CCn1c2c(c(=N)c3ccccc31)CCC2 | 83 | 61 | 11
Cc1cc(C(=O)CN2C(=O)NC(C)(c3ccc4ccccc4c3)C2=O)c(C)n1Cc1ccco1 (stereo unspecified) | 97 | 71 | 12
CC1N=C(N)N=C(N)N1OCc1cccc2ccccc12 (stereo unspecified) | 93 | 4 | 66
CC(C)CNC(=S)N1CCCN(c2nc3ccc(Cl)cc3s2)CC1 | 95 | 11 | 28
Cc1cc(=O)c(-c2ccc(Oc3cccc(Cl)c3)cc2)c(C)[nH]1 | 95 | 89 | 23
Cl.O=[N+]([O-])c1cccc(-c2nc3cc(C4=NC5CCCCC5N4)ccc3[nH]2)c1 (stereo unspecified) | 100 | 81 | 4
O=C(O)C(F)(F)F.OCC1CCCCN1Cc1cccc(-c2cccc(-c3nc4ccccc4[nH]3)c2)c1 (stereo unspecified) | 95 | 4 | 24
N#CC1(c2ccccc2)CCN(c2nc(NCCCN3CCCC3=O)nc(N3CCCC4CCCCC43)n2)CC1 (stereo unspecified) | 95 | 92 | 0
CCCCN(Cc1cccc(C(F)(F)F)c1Cl)c1ccc(C(O)(C(F)(F)F)C(F)(F)F)cc1.O=C(O)C(F)(F)F | 91 | 55 | 10
CC(C)CNCc1cccc(-c2ccc(CNC3CCN(Cc4ccccc4)CC3)cc2)c1.O=C(O)C(F)(F)F | 100 | 99 | 44
CC(O)c1cccc(-c2ccc(Nc3ccnc4cc(-c5nccs5)ccc34)cc2)c1.Cl (stereo unspecified) | 91 | 69 | 31
NCC1CCCN1Cc1cccc(-c2ccc(-c3nc4cc(C(F)(F)F)ccc4[nH]3)s2)c1.O=C(O)C(F)(F)F (stereo unspecified) | 100 | 96 | 17
CCCCN1C(=O)C2CC(=O)CC(C3CCCCC3)C2C1=O (stereo unspecified) | 97 | 1 | 0
CCCCCN1CCCC1CNS(=O)(=O)c1ccc(C(=O)Nc2cccc(C(F)(F)F)c2)cc1.O=C(O)C(F)(F)F (stereo unspecified) | 95 | 0 | 16
CCOc1cccc(C(=O)Nc2cccc(CN3CCCN(Cc4ccc(O)cc4)CC3)c2)c1.O=C(O)C(F)(F)F | 91 | 31 | 23
COC(=O)C(=C(C)C)N1C(=O)[C@@H](NC(=O)OCc2ccccc2)[C@H]1SS[C@@H]1[C@H](NC(=O)OCc2ccccc2)C(=O)N1C(C(=O)OC)=C(C)C | 97 | 96 | 18
Cc1cnc(CNCc2ccc(S(=O)(=O)Nc3ccc(Oc4cccc(Cl)c4)cc3)cc2)cn1.O=C(O)C(F)(F)F | 97 | 0 | 4
